In PubChem BioAssay:

Legend:
[1] = molecular target: Tumor necrosis factor receptor superfamily member 10B (Homo sapiens) (UniProt O14763); assay: viability loss of caspase-8 NB7 cells with TRAIL – with/without TRAIL, luminescence panel, confirmation (AID 651596); details: NB7 neuroblastoma + caspase-8, TRAIL sensitization, NB7 Caspase-8, with TRAIL, mean of runs, at 10 µM, stronger effect = higher value
[2] = as above; details: NB7 neuroblastoma + caspase-8, without TRAIL, NB7 Caspase-8, without TRAIL, mean of runs, at 10 µM
[3] = molecular target: Tumor necrosis factor receptor superfamily member 10B (Homo sapiens) (UniProt O14763); assay: compound enhancement of TRAIL-induced cell killing – NB7 cells plus caspase-8, luminescence, panel, dose response (AID 652002); details: NB7 neuroblastoma +caspase-8, TRAIL sensitization, luminescence viability, NB7+Caspase-8, with TRAIL, run 1; at 12.5 µM (top of the series)
[4] = molecular target: Tumor necrosis factor receptor superfamily member 10B (Homo sapiens) (UniProt O14763); assay: as above; details: NB7 neuroblastoma +caspase-8, TRAIL sensitization, luminescence viability, NB7+Caspase-8, with TRAIL, run 2; at 12.5 µM (top of the series)
[5] = as above; details: NB7 neuroblastoma +caspase-8, no TRAIL, compound-alone cytotoxicity counter-screen, luminescence viability, NB7+Caspase-8, run 1; at 12.5 µM (top of the series) unless noted
[6] = as above; details: NB7 neuroblastoma +caspase-8, no TRAIL, compound-alone cytotoxicity counter-screen, luminescence viability, NB7+Caspase-8, run 2; at 12.5 µM (top of the series) unless noted

Tumor necrosis factor receptor superfamily member 10B (Homo sapiens), sequence (O14763 whole entry, looked up): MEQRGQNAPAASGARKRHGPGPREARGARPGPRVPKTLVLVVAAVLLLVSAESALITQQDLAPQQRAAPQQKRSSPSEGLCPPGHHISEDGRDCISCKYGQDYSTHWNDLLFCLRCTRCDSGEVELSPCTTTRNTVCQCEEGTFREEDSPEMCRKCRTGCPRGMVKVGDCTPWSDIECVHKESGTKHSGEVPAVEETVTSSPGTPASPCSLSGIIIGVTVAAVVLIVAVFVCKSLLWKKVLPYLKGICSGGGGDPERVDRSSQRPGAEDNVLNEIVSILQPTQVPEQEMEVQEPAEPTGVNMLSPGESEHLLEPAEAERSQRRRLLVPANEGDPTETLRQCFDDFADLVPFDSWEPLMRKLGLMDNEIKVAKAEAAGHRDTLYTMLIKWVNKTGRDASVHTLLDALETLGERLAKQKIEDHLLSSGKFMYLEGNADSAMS

Structure (SMILES) | activity [1] [%] | activity [2] [%] | activity, % sensitization [3] [%] | activity, % sensitization [4] [%] | activity, % sensitization [5] [%] | activity, % sensitization [6] [%]
COc1ccc(-c2cc(C(=O)OCC(=O)Nc3ccc4c(c3)OCO4)c3ccccc3n2)cc1 | 54.6 | 48.5 | 31.3 | 43.9 | 34.3 | 46.2
COCCNC(=O)c1cc(-c2ccc(-c3ccccc3)cc2)nc2ccccc12 | 57.7 | 44.5 | 36.7 | 40.6 | 51 | 41.3
CC(C)(C)OC(=O)[C@H](Cc1ccccc1)NC(=O)c1[nH]cnc1C(=O)Nc1ccccc1F | 54.9 | 54.8 | 16.8 | -4.6 | 6.22 | 2.55
c1ccc(Nc2nnc(-c3cccnc3)s2)cc1 | 57.6 | 40.5 | 46.2 | 42.2 | -5.23 | -13.3
O=C(Nc1cnc2ccccn2c1=O)c1ccc(Cl)cc1Cl | 56 | 52.5 | 15.5 | 2.31 | -7.49 | -6.53
O=C1CCCc2nc(N3CCc4ccccc43)ncc21 | 45.5 | 25.6 | 22.4 | -9.35 | 0.829 | -3.85
C#CC(=O)CC1(CN(Cc2ccccc2)C(=O)OC(C)(C)C)CCCCC1 | 97.7 | 49.4 | 78.9 | 34.5 | 89.9 | 57.8
Cc1ccc(-n2nnc(-c3cccnc3Cl)n2)cc1 | 56.4 | 47.5 | 33.6 | -11.1 | 12 | -10.2
COc1ccc(-c2nc(-c3ccc(NC(=O)c4ccncc4)cc3)no2)cc1OC | 70.5 | 47.2 | -12.9 | -17.5 | 2.44 | -14.5
Cc1cc(N/N=C/c2ccccc2)nc(NCc2ccccc2)n1 | 53.9 | 41.1 | 30.4 | 39.6 | 5.63 | 26.4
CCOc1ccc(/C=C/C(=O)Nc2cccc(C(C)=O)c2)cc1 | 50.7 | 37.2 | 14.7 | 23.8 | 37.9 | 17.4
Cc1nc(Cl)c2oc3ccccc3c2n1 | 84 | 31.1 | -4.95 | -0.917 | -7.33 | -8.16
CCCCc1nc(NCCN)c(C#N)c2c1CSC(C)(C)C2 | 72.5 | 53.7 | -8.34 | -1.9 | 3.06 | -6.28
O=C(Nc1ccc2c(c1)OCCO2)NC1CCCCC1 | 49.5 | 35.8 | 31.2 | 41.7 | 32.9 | 21
COC(=O)c1ccc(/C=C/c2nc3ccccc3c(=O)[nH]2)cc1 | 60.9 | 52.2 | -15.3 | -22.1 | 2.64 | -17.7
CC(C)CCn1cnc2c([nH]c3cccc(Cl)c32)c1=O | 60.6 | 52.9 | -14.6 | -14 | -4.11 | 0.76
COc1cc(SC#N)ccc1N=Cc1c(C)[nH]n(-c2ccc(Cl)cc2)c1=O | 66.9 | 41.2 | -29.2 | -11.6 | -15.4 | -20.1
CCCCC1CCC(C(=O)N(CCC(C)C)c2c(N)n(CCCC)c(=O)[nH]c2=O)CC1 (stereo unspecified) | 90.3 | 39.2 | -14.2 | -10.1 | -5.24 | -5.58
COCCCn1c(C(=O)Nc2ccc3c(c2)OCO3)cc2c(=O)n3cccc(C)c3nc21 | 70.2 | 28.2 | -7.02 | -8.71 | -1.61 | -25.9
Cc1ccc2oc(-c3cccc(N)c3)nc2c1 | 60.5 | 46.2 | 45.8 | 58.3 | 53 | 34
CN(C)CCCN(C(=O)c1ccc(C(=O)c2ccccc2)cc1)c1nc2ccc(F)cc2s1 | 64.6 | 34.9 | 12.1 | 3.85 | 0.995 | 25.8

Structure (SMILES) | activity [1] [%] | activity [2] [%] | activity, % sensitization [3] [%] | activity, % sensitization [4] [%] | activity, % sensitization [5] [%] | activity, % sensitization [6] [%]
COc1cccc(NC(=O)Nc2nccc(C)n2)c1 | 64.5 | 53 | 46.7 | 47.6 | 25.8 | 11.9
CN(C)c1ccc(N/C=C/C(=O)c2ccco2)cc1 | 62.6 | 22.4 | 53.8 | 49.4 | 18.4 | 43.5
COC(=O)[C@]12CCCCC=C1N(Cc1cccc3ccccc13)C(=O)[C@H](CC(=O)NCc1ccc(OC)c(OC)c1)C2 | 66.4 | 53 | 24.8 | 43 | 16.7 | 36.7
CN(C(=O)COC(=O)c1cnc(Cl)c(Cl)c1)C1CCCCC1 | 68.5 | 47.4 | 11.9 | 14.2 | -5.35 | 13.1
Cc1ccn2cc(C(=O)Nc3ccc4c(c3)OCCO4)nc2c1 | 58.2 | 50.8 | 38.4 | 40.7 | 47.9 | 50.7
Cc1cc2nc3ccc(N(C)C)cc3nc2cc1N | 52.4 | 32.9 | 38.9 | 39.1 | 24.2 | 12.1
c1ccc(-c2cnc(-c3ccccn3)nn2)cc1 | 61.4 | 53.5 | 26.5 | 46.5 | 52.7 | 36.1
CCSc1ccc(-c2ccc(C)cc2)nn1 | 59.6 | 51.1 | 47.8 | 52.9 | 5.62 | 35.8
Cc1c(P(=S)(c2ccccc2)c2ccccc2)[n+]2ccccc2n1CCc1ccccc1 | 52 | 44.7 | 3.09 | 9.7 | 3.44 | 9.46
O=C(Nc1ccc2ccccc2c1)c1ccc(Cl)cc1 | 63.1 | 51.3 | 33.9 | 31.4 | 13 | -8.49
Cc1cc(-c2ccccc2)nc(Nc2nc3c(C)cccc3c(=O)[nH]2)n1 | 59.1 | 38 | 41.7 | 10.5 | 22.2 | 5.22
Fc1ccc(-c2cnn3c(-c4ccncc4)ccnc23)cc1 | 49.5 | 48.7 | -13.8 | -2.37 | 13.2 | -12.3
O=C(NC(=O)c1ccccc1)Nc1ccccc1 | 54.2 | 49.9 | 28.7 | 6.32 | 7.63 | -8.56
Cc1cc(NC(=O)C2CCCC2)nc2c1c(=O)oc1ccccc12 | 68.7 | 50.2 | 15 | -6.85 | 0.143 | 17.1
COC(=O)CSc1nc2cc(C)ccc2cc1C#N | 63.1 | 53.9 | 45.7 | 53.4 | 15.2 | 24.1
COc1ccc(OCC(=O)N/N=C/C=C/c2ccccc2)cc1 | 59.4 | 45.4 | 44.7 | 46.1 | 31.1 | 41.1
COc1ccccc1/C=C/C=N/n1c(-c2cc(-c3ccccc3)n[nH]2)n[nH]c1=S | 71.2 | 39.3 | -29.9 | -8.86 | 10.6 | -34.4
O=C(Nc1ccc2c(c1)OCO2)c1ccc2c(c1)OCO2 | 56.3 | 53.1 | 46.4 | 44.3 | 50.5 | 33.4
COc1ccc(-c2cc(C(=O)N/N=C/c3cccnc3)c3ccccc3n2)cc1 | 45.5 | 40.8 | 22.7 | 33.2 | 21.2 | 40.4
CN1C[C@@H]2[C@@H]3C(=O)N(Cc4ccccc4)C(=O)[C@@H]3[C@](Cc3ccccc3)(C1=O)N2C(=O)c1ccc(C(C)(C)C)cc1 | 74.5 | 47.9 | -1.09 | 15.8 | 7.44 | -17
O=C(N/N=C/c1ccc2cccnc2c1)c1ccco1 | 47.2 | 37 | 37.5 | 50.7 | 39.1 | 35.6

Structure (SMILES) | activity [1] [%] | activity [2] [%] | activity, % sensitization [3] [%] | activity, % sensitization [4] [%] | activity, % sensitization [5] [%] | activity, % sensitization [6] [%]
CCOc1ccc(-c2cc(C(=O)N3CCC(C)CC3)c3ccccc3n2)cc1 | 53.4 | 47.2 | 23.7 | 31.6 | -3.22 | -9.62
Clc1nc(Cl)c2ncn(-c3ccccc3)c2n1 | 81 | 52.3 | -4.89 | -7.36 | 2.2 | -11.5
COc1ccc(NS(=O)(=O)c2cccc(C(=O)N/N=C/c3c(F)c(F)c(F)c(F)c3F)c2)cc1 | 77.2 | 47.5 | 7.56 | 35.1 | -2.02 | 41.3
Cn1c(=O)c2c(SCC(=O)Nc3ccccc3F)nc(C3CC3)nc2n(C)c1=O | 50.8 | 44.9 | -6.81 | -10.3 | -1.87 | -25.4
O=C(NC(=S)Nc1nc2c(s1)CCCC2)c1ccccc1 | 69.8 | 47.3 | -8.98 | 47.5 | 2.65 | -0.817
CN(C)CCCN(C(=O)c1ccc(S(=O)(=O)N2CCCc3ccccc32)cc1)c1nc2ccc(F)cc2s1 | 55.7 | 52.9 | -21.5 | 18.8 | -8.84 | 17.9
O=C1c2ccc(Cl)cc2S(=O)(=O)c2cccc(C(=O)N3CCC(Cc4ccccc4)CC3)c21 | 70.8 | 26.7 | -6.25 | 3.7 | -20.1 | -5.15
CCOc1ccc(-c2nnc(-c3ccccc3)o2)cc1 | 56 | 47.3 | 39.4 | 39.8 | 11.9 | -2.15
COCCNc1c(-c2cc3ccc(C)c(C)c3[nH]c2=O)nc2ccccn12 | 64.9 | 47.6 | 60.1 | 54.8 | -1.27 | 53.5
O=C(Nc1ccc2[nH]ccc2c1)c1cccs1 | 64 | 52.9 | 48.2 | 52.7 | 46.5 | 43.5
O=C(N/N=C/c1cccnc1)c1ccc2c(c1)OCO2 | 51.9 | 42.5 | 32.8 | 32.4 | 32.2 | 46.2
CCN(CC)c1ccc(NC(=O)Nc2ccccc2)cc1 | 52 | 47 | 37.6 | 44.7 | 12 | 31.2
O=C(NNC(=O)c1cc(OCC(F)(F)F)ccc1OCC(F)(F)F)c1ccc(Cl)c(Cl)c1 | 63.5 | 50.9 | -9.65 | 2.58 | -2.88 | 0.592
CCOc1ccc2nc(NC(=O)c3cccc(-c4cc5ccccc5oc4=O)c3)sc2c1 | 56.2 | 31.1 | -26.2 | -15.7 | -20.2 | -25.4
Cc1ccc2c(c1)-c1nc3ccccc3cc1C2=NC1CCCCC1 | 49.6 | 41.6 | 26.1 | 46.1 | 4.61 | -9.3
O=c1cc(-c2ccccc2)nc2cc(-c3ccc(F)cc3)[nH]n12 | 57.6 | 47 | 5.68 | -3.23 | -19 | -21.3
O=c1[nH]c(=S)[nH]c2c1C(c1ccc(Cl)c(Cl)c1)OC(CCc1ccccc1)C2 (stereo unspecified) | 57.9 | 37.3 | -9.52 | -15.8 | -5.58 | 14
O=C(NCC1CCCO1)c1ccc2c3n(nc2c1)-c1ccccc1CO3 (stereo unspecified) | 52.9 | 54.6 | 29.1 | 41.5 | 21 | 11.7
COc1ccc(/C(C)=N/Nc2nncc3ccccc23)cc1 | 59.6 | 49.8 | 19.4 | 54.6 | 27.1 | 10.8
